Reference: PubChem BioAssay AID1159580 (chemical genetic matrix, 2015)
The whole screen tested about 5,500 compounds, of which about 2,000 (36%) were called active. Not shown: some 18% with an inconclusive outcome. Rule as the data show it: active = normalized growth mostly below about 0.91 (no sharp cut-off); inconclusive = no clear call, values can overlap the other calls; inactive = mostly above about 0.92. The list shows a part of the results.

Experiment: chemical genetic growth profiling, strain panel (AID 1159580);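 also: tested at 20 µM; growth read once vehicle control cultures reached saturation at 30 °C; 1 = growth at the plate median or of vehicle wells; lower values mean less growth of the strain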
Details: growth OD

Measured: normalized growth

CNC(C)C(O)c1ccccc1 (centres undefined)
inactive: S. cerevisiae deletion strains, locus YJR043C, strain POL32, stronger effect = lower value 0.999 | S. cerevisiae deletion strains, locus YJR066W, strain TOR1, stronger effect = lower value 0.987 | S. cerevisiae deletion strains, locus YKL009W, strain mrt4, stronger effect = lower value 1.01 | S. cerevisiae deletion strains, locus YKL068W, stronger effect = lower value 1.01 | S. cerevisiae deletion strains, locus YKL085W, strain MDH1 (second series), stronger effect = lower value 1 | S. cerevisiae deletion strains, locus YKL085W, strain MDH1, stronger effect = lower value 1 | S. cerevisiae deletion strains, locus YKL160W, strain elf1, stronger effect = lower value 1.02 | S. cerevisiae deletion strains, locus YKL190W, strain CNB1, stronger effect = lower value 1.01 | S. cerevisiae deletion strains, locus YKR001C, strain vps1, stronger effect = lower value 1.03 | S. cerevisiae deletion strains, locus YKR026C, strain gcn3, stronger effect = lower value 1.01 | S. cerevisiae deletion strains, locus YKR091W, strain srl3, stronger effect = lower value 1.01 | S. cerevisiae deletion strains, locus YLL001W, strain dnm1, stronger effect = lower value 1.03 | S. cerevisiae deletion strains, locus YLL026W, stronger effect = lower value 1.01 | S. cerevisiae deletion strains, locus YLL041C, strain sdh2, stronger effect = lower value 1.01 | S. cerevisiae deletion strains, locus YLR027C, strain aat2, stronger effect = lower value 1.02 | S. cerevisiae deletion strains, locus YLR039C, strain RIC1, stronger effect = lower value 0.995 | S. cerevisiae deletion strains, locus YLR058C, strain SHM2, stronger effect = lower value 1 | S. cerevisiae deletion strains, locus YLR102C, strain apc9, stronger effect = lower value 1.02 | S. cerevisiae deletion strains, locus YLR113W, strain HOG1, stronger effect = lower value 0.963 | S. cerevisiae deletion strains, locus YLR221C, strain rsa3, stronger effect = lower value 1.01 | S. cerevisiae deletion strains, locus YLR258W, strain gsy2, stronger effect = lower value 1.01 | S. cerevisiae deletion strains, locus YLR262C, strain YPT6 (second series), stronger effect = lower value 1.01 | S. cerevisiae deletion strains, locus YLR262C, strain YPT6, stronger effect = lower value 1.03 | S. cerevisiae deletion strains, locus YLR268W, strain sec22, stronger effect = lower value 1.02 | S. cerevisiae deletion strains, locus YLR320W, strain mms22, stronger effect = lower value 1.02 | S. cerevisiae deletion strains, locus YLR330W, strain CHS5, stronger effect = lower value 1 | S. cerevisiae deletion strains, locus YLR342W, strain FKS1 (second series), stronger effect = lower value 1 | S. cerevisiae deletion strains, locus YLR342W, strain FKS1, stronger effect = lower value 1.02 | S. cerevisiae deletion strains, locus YLR357W, strain rsc2, stronger effect = lower value 1.05 | S. cerevisiae deletion strains, locus YLR370C, strain arc18, stronger effect = lower value 1.01 | S. cerevisiae deletion strains, locus YLR371W, strain rom2, stronger effect = lower value 1.02 | S. cerevisiae deletion strains, locus YLR384C, strain iki3, stronger effect = lower value 1.02 | S. cerevisiae deletion strains, locus YLR418C, strain cdc73, stronger effect = lower value 1.04 | S. cerevisiae deletion strains, locus YML016C, strain PPZ1, stronger effect = lower value 1.01 | S. cerevisiae deletion strains, locus YML032C, strain rad52, stronger effect = lower value 1.03 | S. cerevisiae deletion strains, locus YML120C, strain ndi1, stronger effect = lower value 1.02 | S. cerevisiae deletion strains, locus YML124C, strain tub3, stronger effect = lower value 1.03 | S. cerevisiae deletion strains, locus YMR058W, strain fet3, stronger effect = lower value 1.02 | S. cerevisiae deletion strains, locus YMR078C, strain ctf18, stronger effect = lower value 1.03 | S. cerevisiae deletion strains, locus YMR125W, strain sto1, stronger effect = lower value 0.996 | S. cerevisiae deletion strains, locus YMR129W, stronger effect = lower value 1 | S. cerevisiae deletion strains, locus YMR205C, strain PFK2, stronger effect = lower value 1.01 | S. cerevisiae deletion strains, locus YMR223W, strain ubp8, stronger effect = lower value 1.02 | S. cerevisiae deletion strains, locus YMR231W, strain pep5, stronger effect = lower value 1.01 | S. cerevisiae deletion strains, locus YMR307W, strain GAS1, stronger effect = lower value 1.02 | S. cerevisiae deletion strains, locus YNL067W, strain RPL9B, stronger effect = lower value 1 | S. cerevisiae deletion strains, locus YNL071W, strain lat1, stronger effect = lower value 1.02 | S. cerevisiae deletion strains, locus YNL128W, strain TEP1, stronger effect = lower value 1.02 | S. cerevisiae deletion strains, locus YNL183C, strain NPR1, stronger effect = lower value 0.971 | S. cerevisiae deletion strains, locus YNL209W, strain ssb2, stronger effect = lower value 1.01 | S. cerevisiae deletion strains, locus YNL233W, strain BNI4, stronger effect = lower value 1 | S. cerevisiae deletion strains, locus YNL248C, strain rpa49, stronger effect = lower value 1.01 | S. cerevisiae deletion strains, locus YNL250W, strain rad50, stronger effect = lower value 1.02 | S. cerevisiae deletion strains, locus YNL271C, strain bni1, stronger effect = lower value 1.02 | S. cerevisiae deletion strains, locus YNL298W, strain CLA4, stronger effect = lower value 1.03 | S. cerevisiae deletion strains, locus YNL307C, strain MCK1, stronger effect = lower value 1.04 | S. cerevisiae deletion strains, locus YNL322C, strain KRE1 (second series), stronger effect = lower value 1.01 | S. cerevisiae deletion strains, locus YNR049C, strain mso1, stronger effect = lower value 1.01 | S. cerevisiae deletion strains, locus YNR052C, strain pop2, stronger effect = lower value 1.02 | S. cerevisiae deletion strains, locus YOL006C, strain TOP1, stronger effect = lower value 0.993 | S. cerevisiae deletion strains, locus YOL012C, strain htz1 1.14 | S. cerevisiae deletion strains, locus YOL147C, strain pex11, stronger effect = lower value 1.03 | S. cerevisiae deletion strains, locus YOR001W, strain rrp6, stronger effect = lower value 1.02 | S. cerevisiae deletion strains, locus YOR061W, strain CKA2, stronger effect = lower value 1.01 | S. cerevisiae deletion strains, locus YOR069W, strain VPS5, stronger effect = lower value 1 | S. cerevisiae deletion strains, locus YOR070C, strain gyp1, stronger effect = lower value 1.01 | S. cerevisiae deletion strains, locus YOR080W, strain dia2, stronger effect = lower value 1.01 | S. cerevisiae deletion strains, locus YOR083W, strain WHI5, stronger effect = lower value 1.02 | S. cerevisiae deletion strains, locus YOR106W, strain vam3, stronger effect = lower value 1.03 | S. cerevisiae deletion strains, locus YOR136W, strain idh2, stronger effect = lower value 1.02 | S. cerevisiae deletion strains, locus YOR144C, strain elg1, stronger effect = lower value 1.01 | S. cerevisiae deletion strains, locus YOR184W, strain ser1, stronger effect = lower value 1.03 | S. cerevisiae deletion strains, locus YOR231W, strain MKK1, stronger effect = lower value 0.995 | S. cerevisiae deletion strains, locus YOR265W, strain rbl2, stronger effect = lower value 1.01 | S. cerevisiae deletion strains, locus YOR270C, strain vph1, stronger effect = lower value 1.04 | S. cerevisiae deletion strains, locus YOR290C, strain snf2, stronger effect = lower value 1 | S. cerevisiae deletion strains, locus YOR316C, strain cot1, stronger effect = lower value 1.02 | S. cerevisiae deletion strains, locus YPL051W, strain arl3, stronger effect = lower value 1.02 | S. cerevisiae deletion strains, locus YPL055C, strain LGE1, stronger effect = lower value 1.01 | S. cerevisiae deletion strains, locus YPL078C, strain atp4, stronger effect = lower value 1.03 | S. cerevisiae deletion strains, locus YPL106C, strain sse1, stronger effect = lower value 1.01 | S. cerevisiae deletion strains, locus YPL240C, strain hsp82, stronger effect = lower value 1.01 | S. cerevisiae deletion strains, locus YPL256C, strain CLN2, stronger effect = lower value 1.03 | S. cerevisiae deletion strains, locus YPR119W, strain clb2, stronger effect = lower value 1.02 | S. cerevisiae deletion strains, locus YPR141C, strain kar3, stronger effect = lower value 1.02 | S. cerevisiae deletion strains, locus YPR163C, strain tif3, stronger effect = lower value 1.04 | S. cerevisiae deletion strains, locus YPR167C, strain met16, stronger effect = lower value 1.02 | S. cerevisiae deletion strains, strain wtn01, stronger effect = lower value 1.02 | S. cerevisiae strains, strain wild type, stronger effect = lower value 0.999
